Results taken from PubChem BioAssay AID1159580 (chemical genetic matrix, 2015).
The whole screen tested about 5,500 compounds, of which about 2,000 (36%) were called active. Roughly 18% stayed inconclusive and do not appear here. Rule as the data show it: active = normalized growth mostly below about 0.91 (no sharp cut-off); inconclusive = no clear call, values can overlap the other calls; inactive = mostly above about 0.92. This is one part of the list.

Experiment: chemical genetic growth profiling, strain panel (AID 1159580);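 also: tested at 20 µM; growth read once vehicle control cultures reached saturation at 30 °C; 1 = growth at the plate median or of vehicle wells; lower values mean less growth of the strain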
Conditions: S. cerevisiae deletion strains, growth OD

Measured: normalized growth

CC1(C)C=CC(=O)[C@@]2(C)C1CC(=O)[C@]1(C)C2CC[C@@]2(C)[C@H](c3ccoc3)OC(=O)C3OC321 (stereo partly drawn)
inactive: locus YAL021C, strain ccr4, active compounds read low 0.977 | locus YAL026C, strain drs2, active compounds read low 1 | locus YAL030W, strain snc1, active compounds read low 0.995 | locus YBL061C, strain skt5, active compounds read low 0.998 | locus YBR009C, strain hhf1, active compounds read low 0.984 | locus YBR021W, strain FUR4, active compounds read low 1 | locus YBR023C, strain chs3, active compounds read low 0.983 | locus YBR171W, strain sec66, active compounds read low 1.01 | locus YBR229C, strain ROT2, active compounds read low 0.944 | locus YBR231C, strain swc5, active compounds read low 1 | locus YBR279W, strain paf1, active compounds read low 0.988 | locus YCL011C, strain gbp2, active compounds read low 0.996 | locus YCL016C, strain dcc1, active compounds read low 0.99 | locus YCL029C, strain bik1, active compounds read low 0.96 | locus YCL061C, strain MRC1, active compounds read low 1.01 | locus YCL069W, strain vba3, active compounds read low 0.995 | locus YCR088W, strain abp1, active compounds read low 1 | locus YDL005C, strain med2, active compounds read low 0.996 | locus YDL035C, strain GPR1, active compounds read low 0.945 | locus YDL040C, strain nat1, active compounds read low 0.996 | locus YDL074C, strain BRE1, active compounds read low 0.926 | locus YDL101C, strain DUN1, active compounds read low 0.967 | locus YDL185W, strain tfp1, active compounds read low 0.966 | locus YDL192W, strain arf1, active compounds read low 0.94 | locus YDR001C, strain nth1, active compounds read low 0.992 | locus YDR069C, strain doa4, active compounds read low 0.976 | locus YDR101C, strain arx1, active compounds read low 0.93 | locus YDR159W, strain sac3, active compounds read low 0.954 | locus YDR162C, strain NBP2, active compounds read low 0.953 | locus YDR195W, strain ref2 1.03 | locus YDR297W, strain sur2, active compounds read low 0.983 | locus YDR318W, strain mcm21, active compounds read low 0.969 | locus YDR334W, strain swr1, active compounds read low 1 | locus YDR335W, strain msn5, active compounds read low 1 | locus YDR388W, active compounds read low 0.982 | locus YDR392W, strain spt3, active compounds read low 0.982 | locus YDR502C, strain sam2, active compounds read low 0.983 | locus YEL003W, strain gim4, active compounds read low 0.994 | locus YEL037C, strain rad23, active compounds read low 1 | locus YEL061C, strain CIN8 (second series), active compounds read low 0.997 | locus YEL061C, strain CIN8, active compounds read low 0.971 | locus YER015W, strain faa2, active compounds read low 0.982 | locus YER016W, strain bim1, active compounds read low 0.985 | locus YER110C, active compounds read low 0.959 | locus YER111C, strain swi4, active compounds read low 1 | locus YER155C, strain BEM2 (second series), active compounds read low 1.01 | locus YER155C, strain BEM2, active compounds read low 0.998 | locus YER167W, strain BCK2, active compounds read low 0.959 | locus YFR010W, strain ubp6, active compounds read low 1.01 | locus YGL078C, strain dbp3, active compounds read low 1.02 | locus YGL086W, strain mad1, active compounds read low 0.979 | locus YGL167C, strain pmr1, active compounds read low 0.991 | locus YGL173C, strain kem1, active compounds read low 0.994 | locus YGL227W, strain vid30, active compounds read low 0.994 | locus YGL240W, strain doc1, active compounds read low 0.99 | locus YGL248W, strain PDE1, active compounds read low 0.974 | locus YGL253W, strain hxk2, active compounds read low 0.994 | locus YGR078C, strain PAC10, active compounds read low 0.981 | locus YGR135W, strain pre9, active compounds read low 1.03 | locus YGR252W, strain gcn5, active compounds read low 0.966 | locus YHR013C, strain ard1, active compounds read low 0.968 | locus YHR027C, strain rpn1, active compounds read low 0.979 | locus YHR030C, strain SLT2, active compounds read low 0.98 | locus YHR079C, strain IRE1 (second series), active compounds read low 0.975 | locus YHR094C, strain hxt1, active compounds read low 0.967 | locus YHR129C, strain ARP1, active compounds read low 0.98 | locus YHR142W, strain chs7, active compounds read low 0.999 | locus YHR200W, strain rpn10, active compounds read low 0.986 | locus YIL066C, strain RNR3, active compounds read low 0.904 | locus YIL073C, strain SPO22, active compounds read low 1.01 | locus YIL125W, strain kgd1, active compounds read low 0.968 | locus YIR030C, strain dcg1, active compounds read low 0.969 | locus YJL092W, strain hpr5, active compounds read low 0.999 | locus YJL095W, strain BCK1 (second series), active compounds read low 0.985 | locus YJL095W, strain BCK1, active compounds read low 0.981 | locus YJL115W, strain asf1, active compounds read low 0.994 | locus YJL129C, strain trk1, active compounds read low 0.976 | locus YJL134W, strain LCB3, active compounds read low 0.975 | locus YJL154C, strain vps35, active compounds read low 0.996 | locus YJL164C, strain tpk1, active compounds read low 0.991 | locus YJL166W, strain qcr8, active compounds read low 0.992 | locus YJL168C, strain set2, active compounds read low 0.98 | locus YJL187C, strain SWE1 (second series), active compounds read low 0.977 | locus YJL187C, strain SWE1, active compounds read low 0.997 | locus YJR043C, strain POL32, active compounds read low 0.981 | locus YKL009W, strain mrt4, active compounds read low 1.02 | locus YKL068W, active compounds read low 0.993 | locus YKL085W, strain MDH1 (second series), active compounds read low 1 | locus YKL085W, strain MDH1, active compounds read low 1 | locus YKL160W, strain elf1, active compounds read low 0.987 | locus YKL190W, strain CNB1, active compounds read low 0.975 | locus YKR001C, strain vps1, active compounds read low 0.996 | locus YKR026C, strain gcn3, active compounds read low 0.989 | locus YKR091W, strain srl3, active compounds read low 0.994 | locus YLL001W, strain dnm1, active compounds read low 1.01 | locus YLL026W, active compounds read low 0.984 | locus YLL041C, strain sdh2, active compounds read low 1 | locus YLR027C, strain aat2, active compounds read low 0.984 | locus YLR039C, strain RIC1, active compounds read low 0.863 | locus YLR058C, strain SHM2, active compounds read low 0.949 | locus YLR102C, strain apc9, active compounds read low 0.972 | locus YLR221C, strain rsa3, active compounds read low 1 | locus YLR258W, strain gsy2, active compounds read low 0.988 | locus YLR262C, strain YPT6 (second series), active compounds read low 0.905 | locus YLR262C, strain YPT6, active compounds read low 0.857 | locus YLR268W, strain sec22, active compounds read low 0.911 | locus YLR320W, strain mms22, active compounds read low 0.988 | locus YLR342W, strain FKS1 (second series), active compounds read low 0.915 | locus YLR342W, strain FKS1, active compounds read low 1.01 | locus YLR357W, strain rsc2, active compounds read low 1.01 | locus YLR370C, strain arc18, active compounds read low 0.992 | locus YLR384C, strain iki3, active compounds read low 1 | locus YLR418C, strain cdc73, active compounds read low 0.952 | locus YML016C, strain PPZ1, active compounds read low 0.951 | locus YML032C, strain rad52, active compounds read low 0.936 | locus YML120C, strain ndi1, active compounds read low 0.99 | locus YML124C, strain tub3, active compounds read low 0.973 | locus YMR058W, strain fet3, active compounds read low 1.01 | locus YMR078C, strain ctf18, active compounds read low 0.974 | locus YMR125W, strain sto1, active compounds read low 0.995 | locus YMR129W, active compounds read low 0.99 | locus YMR205C, strain PFK2, active compounds read low 1.01 | locus YMR223W, strain ubp8, active compounds read low 0.984 | locus YMR231W, strain pep5, active compounds read low 1.01 | locus YMR263W, strain SAP30, active compounds read low 0.975 | locus YMR307W, strain GAS1, active compounds read low 0.865 | locus YNL067W, strain RPL9B, active compounds read low 1.02 | locus YNL071W, strain lat1, active compounds read low 0.999 | locus YNL153C, strain GIM3, active compounds read low 0.981 | locus YNL209W, strain ssb2, active compounds read low 0.984 | locus YNL233W, strain BNI4, active compounds read low 0.984 | locus YNL248C, strain rpa49, active compounds read low 0.983 | locus YNL250W, strain rad50, active compounds read low 1 | locus YNL271C, strain bni1, active compounds read low 0.963 | locus YNL298W, strain CLA4, active compounds read low 0.97 | locus YNL307C, strain MCK1, active compounds read low 0.961 | locus YNL322C, strain KRE1 (second series), active compounds read low 0.989 | locus YNR049C, strain mso1, active compounds read low 1 | locus YNR052C, strain pop2, active compounds read low 0.977 | locus YOL006C, strain TOP1, active compounds read low 0.813 | locus YOL012C, strain htz1 1.08 | locus YOL147C, strain pex11, active compounds read low 0.971 | locus YOR001W, strain rrp6, active compounds read low 1 | locus YOR061W, strain CKA2, active compounds read low 0.924 | locus YOR069W, strain VPS5, active compounds read low 0.981 | locus YOR070C, strain gyp1, active compounds read low 1 | locus YOR080W, strain dia2, active compounds read low 1 | locus YOR083W, strain WHI5, active compounds read low 0.999 | locus YOR106W, strain vam3, active compounds read low 1 | locus YOR136W, strain idh2, active compounds read low 0.981 | locus YOR144C, strain elg1, active compounds read low 0.973 | locus YOR184W, strain ser1, active compounds read low 0.922 | locus YOR265W, strain rbl2, active compounds read low 1 | locus YOR270C, strain vph1, active compounds read low 0.833 | locus YOR290C, strain snf2, active compounds read low 0.974 | locus YOR316C, strain cot1, active compounds read low 0.965 | locus YPL051W, strain arl3, active compounds read low 0.987 | locus YPL055C, strain LGE1, active compounds read low 0.884 | locus YPL078C, strain atp4, active compounds read low 1 | locus YPL106C, strain sse1, active compounds read low 1 | locus YPL240C, strain hsp82, active compounds read low 0.999 | locus YPR119W, strain clb2, active compounds read low 0.985 | locus YPR141C, strain kar3, active compounds read low 0.972 | locus YPR163C, strain tif3, active compounds read low 0.956 | locus YPR167C, strain met16, active compounds read low 0.986 | strain wtn01, active compounds read low 0.936
active: locus YDR137W, strain rgp1, active compounds read low 0.843 | locus YLR371W, strain rom2, active compounds read low 0.901
